In the library only some 0.92% were active in any assay of this set; here they are far more common.
Mtb UGM inh – inhibitors of M. tuberculosis UDP-galactopyranose mutase; inhibition, % at 10 µM; purified UGM, fluorescence polarization probe displacement; 0.06% of 320,000 active; P9WIQ1; in the data active = inhibition above about 10%, passing the limit was not always enough
Rv3671c protease – Rv3671c (M. tuberculosis) protease inhibition. AID 2606. 0.048% of 320,000 active. inhibition, % at 5.96 µM; in the data active = inhibition above about 38%;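 also: extracellular domain of Rv3671c used as enzyme; 0% = enzyme with DMSO and 100% = no enzyme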
RecA splice inh – Mtb RecA intein splicing inhibition; cell-free RecA intein splicing, fluorescence; inhibition, % (no concentration beside the values); 0.75% of 290,000 active; in the data active = inhibition above about 30%;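 also: 0% = vehicle wells and 100% = reference inhibitor control wells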
Mtb bLac sens – beta-lactam sensitization of Mtb H37Rv | M. tuberculosis H37Rv growth with meropenem, percent inhibition | inhibition, % at 25 µM | 0.27% of 330,000 active | AID 434955; call rule not given here;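 also: growth measured after seven days incubation then overnight dye step; 0% = bacteria only wells and 100% = bacteria with antibiotic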
FadD28 binding – blocks FadD28 binding to the bisubstrate probe. fluorescence polarization. 0.22% of 360,000 active. inhibition, % at 12.5 µM; in the data active = inhibition above about 8.5%, passing the limit was not always enough
Mtb hypoxia inh – inhibitors of hypoxia-regulated fluorescent reporter in Mycobacterium tuberculosis; M. tuberculosis hypoxia-regulated fluorescent reporter, fluorescence; fluorescence inhibition, % (test concentration not listed); 0.1% of 300,000 active; AID 1159583; in the data active = fluorescence inhibition mostly above about 23%, no sharp cut-off; inactive = mostly below about 17%
An asterisk follows results filed as active.

How did O=C(O)c1ccc(O)cc1O do in these assays?
Mtb UGM inh: 0; Rv3671c protease: 6; Mtb bLac sens: -5; FadD28 binding: -3; Mtb hypoxia inh: -4

Results for O=C(NN=C1CCCC1)c1cc(Cl)cc(Cl)c1O ?
Mtb UGM inh: 0; Rv3671c protease: 7; RecA splice inh: 9; Mtb bLac sens: 8; FadD28 binding: 20*; Mtb hypoxia inh: -2

Results for CC(C)NC1(C(N)=O)CCN(Cc2ccccc2)CC1 ?
FadD28 binding: -1; Mtb hypoxia inh: 15

How did O=C(N/N=C/c1cc(Br)c(O)c(Br)c1)c1cc2c(ccc3ccccc32)o1 do in these assays?
Mtb UGM inh: 0; RecA splice inh: -14; Mtb bLac sens: 35; FadD28 binding: 25*

Results for COc1ccccc1NS(=O)(=O)c1cccc(NC(=O)Nc2ccccc2)c1 ?
Mtb UGM inh: 0; Rv3671c protease: -98; RecA splice inh: 1; Mtb bLac sens: 5; FadD28 binding: -4; Mtb hypoxia inh: 10

What do the screens show for `CC(C)(ONC(=O)Nc1ccccc1Cl)C(=O)O`?
Mtb UGM inh: 1; Rv3671c protease: 6; RecA splice inh: -1; Mtb bLac sens: 1; FadD28 binding: 3; Mtb hypoxia inh: 9

What do the screens show for `Cc1cc(C)cc(SCc2noc(C(=O)NC(C)C)c2C(=O)O)c1`?
Mtb UGM inh: 1; Rv3671c protease: 0; RecA splice inh: -5; FadD28 binding: -4

Results for COc1ccc(C(CC(=O)O)c2cc(OC)c(OC)c(OC)c2)cc1OC (stereo not drawn) ?
FadD28 binding: 0

How did Cn1c(=O)c2c(ncn2Cc2ccc(Cl)cc2)n(C)c1=O do in these assays?
Mtb UGM inh: 0; Rv3671c protease: -3; RecA splice inh: 8; Mtb bLac sens: -1; FadD28 binding: 16*; Mtb hypoxia inh: 1

Results for N#CCCn1cc(C=C2C(=O)NC(=O)NC2=O)c(-c2ccccc2)n1 ?
Mtb UGM inh: 0; Rv3671c protease: -1; RecA splice inh: -1; Mtb bLac sens: 1; FadD28 binding: 0; Mtb hypoxia inh: 5

What do the screens show for `COC(=O)Nc1nn(-c2ccc(OC)cc2)c(=O)c(C#N)c1C`?
Mtb UGM inh: -1; Rv3671c protease: 2; RecA splice inh: 40*; Mtb bLac sens: 1; FadD28 binding: 0; Mtb hypoxia inh: 2

What do the screens show for `O=C(O)C1Nc2ccc(Br)cc2C2C=CCC12` (stereo not drawn)?
Mtb UGM inh: 5; Rv3671c protease: 16; RecA splice inh: 0; Mtb bLac sens: -7; FadD28 binding: 27*; Mtb hypoxia inh: 13

What do the screens show for `O=C(N/N=C\c1ccc(-c2ccccc2[N+](=O)[O-])o1)C1COc2cc3ccccc3cc2O1` (stereo not drawn)?
Mtb UGM inh: 2; Rv3671c protease: -40; RecA splice inh: 13; Mtb bLac sens: -3; FadD28 binding: 0

Results for Cc1ccc(-n2c(C)nc3c(cnn3-c3ccc(F)cc3)c2=O)cc1 ?
Mtb UGM inh: 0; Rv3671c protease: -1; RecA splice inh: -4; Mtb bLac sens: 5; FadD28 binding: -3

Results for CCOc1ccc(/C=C2\CCCc3c2nc2ccccc2c3C(=O)O)cc1OC ?
Mtb UGM inh: 70*; Rv3671c protease: 3; RecA splice inh: -69; Mtb bLac sens: -15; FadD28 binding: 4

What do the screens show for `COC1=C(N)C(=O)c2nc(-c3nc(C(=O)O)c(C)c(-c4ccc(OC)c(OC)c4O)c3N)ccc2C1=O`?
Rv3671c protease: 4; Mtb bLac sens: 80

Results for Cc1ccc(NCSc2ccc(Cl)cc2)cc1 ?
Mtb hypoxia inh: 14

Results for Cc1cccc(C(=O)NNC(=O)c2ccc(NS(=O)(=O)c3cccs3)cc2)c1C ?
Mtb UGM inh: 1; Rv3671c protease: -6; Mtb bLac sens: 4; FadD28 binding: 13*; Mtb hypoxia inh: 4

How did O=C(Oc1cccc(OC(=O)c2ccco2)c1)c1ccco1 do in these assays?
Mtb UGM inh: 5; RecA splice inh: 49*; Mtb bLac sens: 24; FadD28 binding: -5; Mtb hypoxia inh: 12
